Experimental findings from PubChem BioAssay (Tox21) are described below.

Assay [1] concerns the target Estrogen receptor beta (Homo sapiens) (UniProt Q92731). The experiment in a line: qHTS assay to identify small molecule agonists of the estrogen receptor beta (ER-beta) signaling pathway (AID 1259377; active = well fitted activation curve with a large enough effect in the signal ratio in the repeat runs, not every such curve was filed as active; the % refers to the signal ratio). In outline: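 Reporter cells (HEK293T, ER-beta-UAS-bla) receive compounds or DMSO after a 6 hr pre-incubation. They then incubate 16 hr at 37C/5% CO2, and fluorescence from LiveBLAzer B/G substrate is measured after 2 hours at room temperature.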
In general terms: Quantitative high-throughput screening tests each substance at several concentrations.

Assay [2] has the same target. Kind of assay: qHTS assay to identify small molecule antagonists of the estrogen receptor beta (ER-beta) signaling pathway (AID 1259378; active = well fitted inhibition curve with a large enough effect in the signal ratio in the repeat runs, not every such curve was filed as active; the % refers to the signal ratio; also: potency is read from the fitted curve at half-maximal effect). In outline:
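ER-beta-UAS-bla HEK293T cells in 2% charcoal-stripped FBS medium treated with compound plus 1nM final 17-beta-estradiol for 16 hr at 37C. Beta-lactamase reporter read by FRET substrate fluorescence after 2 hours at room temperature.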

The nature of assay [3]: qHTS assay to identify small molecule agonists of the androgen receptor (AR) signaling pathway in the presence of an antagonist - cell viability counter screen (AID 1259379). Also: nearly all actives have a fitted effect of over 25% in size. Also: potency is read from the fitted curve at half-maximal effect. In outline: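 Counter screen for cell viability run in parallel with the AR agonist-mode luciferase assay. MDA-kb2 cells were co-treated with nilutamide (3.0uM final) and compounds, then incubated 16 hr at 37C, and CellTiter-Fluor fluorescence was measured.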

The nature of assay [4]: qHTS assay to identify small molecule agonists of the estrogen receptor beta (ER-beta) signaling pathway - cell viability counter screen (AID 1259380). Also: nearly all actives have a fitted effect of over 30% in size. Also: potency is read from the fitted curve at half-maximal effect. Summed up:
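In this qHTS counter screen, HEK293T cells carrying an ER-beta/UAS beta-lactamase reporter, grown in 2% charcoal-stripped FBS, received compound for 16 hr; ATP-based CellTiter-Glo luminescence was then read after 30 min at room temperature.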

Assay [5] in a line: qHTS assay to identify small molecule antagonists of the estrogen receptor beta (ER-beta) signaling pathway - cell viability counter screen (AID 1259382). Also: nearly all actives have a fitted effect of over 55% in size. Also: potency is read from the fitted curve at half-maximal effect. In outline:
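HEK293T ER-beta-UAS-bla, 2% charcoal-stripped FBS; compounds + 1nM E2 16 hr 37C; CellTiter-Glo luminescence, 30 min RT.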

Assay [6] deals with Estrogen receptor (Homo sapiens) (UniProt P03372). Kind of assay: qHTS assay to identify small molecule agonists of the estrogen receptor alpha (ER-alpha) signaling pathway in the presence of an antagonist (AID 1259383; calls by dose curve; also: top concentration of the series differs between compounds; nearly all actives have a fitted effect of over 15% in size). In outline: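 ER-alpha agonism measured under antagonist challenge: 10.0nM ICI-182,780 (final) plus compound, 15 concentrations, 22hr, VM7Luc4E2 ERE-luciferase cells. Read by luminescence.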

Assay [7] is described as follows: qHTS assay to identify small molecule agonists or antagonists of the thyroid stimulating hormone receptor (TSHR) signaling pathway - wild type cell line counter screen (AID 1259384; calls by dose curve). Summed up: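 Wild-type Hek293 cells, 800/well, 18 h at 37C, then compound with Ro20-1724 for 30 min RT. cAMP by HTRF (cAMP-d2/anti-cAMP cryptate), 1 h RT, fluorescence read. 15 concentrations, triplicates.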

Assay [8] has as its target Thyrotropin receptor (Homo sapiens) (UniProt P16473). Kind of assay: qHTS assay to identify small molecule antagonists of the thyroid stimulating hormone receptor (TSHR) signaling pathway (AID 1259385; calls by dose curve; also: nearly all actives have a fitted effect of over 20% in size). Summed up:
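TSHR-HEK293 cells (800/well) plated 18 h, then compounds with Ro20-1724 and TSH at 1.5 ng/mL final, 30 min at room temperature. cAMP quantified by HTRF (cAMP-d2/anti-cAMP-cryptate, 1 h); 15 concentrations in triplicate.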

Assay [9] can be described thus: qHTS assay to identify small molecule agonists of the estrogen receptor alpha (ER-alpha) signaling pathway in the presence of an antagonist - cell viability counter screen (AID 1259386).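 Also: series mostly up to about 92 µM; cells exposed to compounds for 22 h at 37 °C before the viability read; nearly all actives have a fitted effect of over 30% in size.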 Summed up:
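Steps: 5-day stripped-FBS culture; seed and incubate 24hr; add ICI-182,780 (10.0nM final); pin 15-point compound titration; incubate 22hr at 37C; add CellTiter-Fluor at 21hr; read fluorescence.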

The target in assay [10] is Progesterone receptor (Homo sapiens) (UniProt P06401). Kind of assay: qHTS assay to identify small molecule agonists of the progesterone receptor (PR) signaling pathway (AID 1346784; calls by dose curve; also: nearly all actives have a fitted effect of over 30% in size). Summed up: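 Reporter assay, GripTite PR-UAS-bla HEK 293T cells: 16 hr exposure to DMSO-dissolved compounds at 37C, 5% CO2, in steroid-depleted (2% charcoal-stripped FBS) medium; beta-lactamase measured by FRET fluorescence.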

The nature of assay [11]: qHTS assay to identify small molecule antagonists of the progesterone receptor (PR) signaling pathway - cell viability counter screen (AID 1346798). Also: nearly all actives have a fitted effect of over 50% in size. Also: potency is read from the fitted curve at half-maximal effect. Summed up:
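In the same plates used for the beta-lactamase readout, cell viability of compound- and R5020-treated PR-UAS-bla HEK293T cells (16 hr, 37C) was assessed by CellTiter-Glo luminescence.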

The nature of assay [12]: qHTS assay to identify small molecule antagonists of the TGF-beta/Smad signaling pathway - cell viability counter screen (AID 1346824). Also: nearly all actives have a fitted effect of over 50% in size. Summed up:
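SBE-bla HEK 293T cells, incubated overnight, then compound plus 0.25 ng/mL TGF-beta1 (stock added) for 5 hr at 37 C. Viability was read in the same wells by CellTiter-Glo luminescence after 30 min at room temperature.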

Assay [13] can be described thus: qHTS assay to identify small molecule agonists of the TGF-beta/Smad signaling pathway (AID 1346859; active = well fitted activation curve with a large enough effect in the signal ratio in the repeat runs, not every such curve was filed as active; the % refers to the signal ratio; also: series mostly up to about 77 µM). In outline:
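Screening used HEK 293T SBE-bla cells at 4,000/well. Test agents: 5 hr, 37 C. Detection: FRET substrate, 2 hr RT, then excitation 405 nm with emissions at 460 and 530 nm.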

The target of assay [14] is Thyrotropin-releasing hormone receptor (Homo sapiens) (UniProt P34981). Kind of assay: qHTS assay to identify small molecule antagonists of the thyrotropin-releasing hormone receptor (TRHR) signaling pathway (AID 1346877; active = well fitted inhibition curve with a large enough effect in the repeat runs, not every such curve was filed as active; also: series mostly up to about 51 µM). In outline: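 Human TRHR in HEK293 cells; inhibition of the intracellular calcium rise triggered by 1 nM TRH was followed by fluorescence over 3 min. Compounds were run at 15 concentrations, three replicates each.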

Assay [15] has the same target. The experiment in a line: qHTS assay to identify small molecule agonists of the thyrotropin-releasing hormone receptor (TRHR) signaling pathway (AID 1346891; calls by dose curve; also: series mostly up to about 58 µM). In outline: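 Readout was intracellular calcium fluorescence in TRHR-Hek293 cells. Cells were incubated 18 h, dye-loaded 2 h at 37 °C, and treated with compound in agonist mode.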
Assay [16] can be described thus: Human pregnane X receptor (PXR) small molecule agonists, qHTS cell viability counter screen (AID 1346977). Also: nearly all actives have a fitted effect of over 50% in size. Also: potency is read from the fitted curve at half-maximal effect. Summed up: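 In each well, the PXR reporter HepG2 line was checked for viability: CellTiter-Fluor reagent added 23hr post-dosing, fluorescence read after 1hr incubation at 37C.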
Assay [17] deals with Progesterone receptor (Homo sapiens) (UniProt P06401). The experiment in a line: qHTS assay to identify small molecule antagonists of the progesterone receptor (PR) signaling pathway (AID 1346795; active = well fitted inhibition curve with a large enough effect in the signal ratio in the repeat runs, not every such curve was filed as active; the % refers to the signal ratio; also: potency is read from the fitted curve at half-maximal effect). In outline:
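Stimulus R5020 at 1 nM final; cells HEK293T PR-UAS-bla; medium with 2% charcoal-stripped FBS; compound exposure 16 hr at 37C, 5% CO2; detection by FRET beta-lactamase substrate, 2 hr, room temperature.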

Assay [18] in a line: qHTS assay to identify small molecule agonists of the progesterone receptor (PR) signaling pathway - cell viability counter screen (AID 1346799; calls by dose curve; also: nearly all actives have a fitted effect of over 45% in size; also: potency is read from the fitted curve at half-maximal effect). Summed up: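 Multiplexed viability read: CellTiter-Glo luminescence, 30 min RT, following LiveBLAzer FRET measurement on PR-UAS-bla HEK293T cells exposed to compounds 16 hr.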
Assay [19] in a line: qHTS assay to identify small molecule agonists of the TGF-beta/Smad signaling pathway - cell viability counter screen (AID 1346829). Also: top concentration of the series differs between compounds; nearly all actives have a fitted effect of over 45% in size. In outline: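 SBE-bla HEK 293T cells plated overnight, compound exposure 5 hr at 37 C. Viability read in the same wells by CellTiter-Glo luminescence after 30 min at room temperature, following the beta-lactamase read.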
Assay [20] addresses Androgen receptor (Homo sapiens) (UniProt P10275). The experiment in a line: qHTS assay to identify small molecule agonists of the androgen receptor (AR) signaling pathway in the presence of an antagonist (AID 1259381; calls by dose curve; also: nearly all actives have a fitted effect of over 15% in size). Summed up: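 AR antagonist background: nilutamide 3.0uM final. Cell line: MDA-kb2, MMTV-driven luciferase, responsive to both AR and GR. Exposure 16hr, 37C, no CO2; ONE-Glo luminescence.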

Several values for one entry are separate records, joined by “and”; a condition that tells them apart may be missing. Equal values may be shown once. Inconclusive results are not listed. Activity calls are given as the source filed them. Unless noted, calls follow the shape of the dose curve; as a rule, active = well fitted curve in the direction sought with a large enough effect in the repeat runs; inconclusive = weak or mixed curves; inactive = no such curve, though single readings can be large; an effect the other way counts as inactive or inconclusive.

Chain of Estrogen receptor beta (Homo sapiens) (Q92731 whole entry, looked up): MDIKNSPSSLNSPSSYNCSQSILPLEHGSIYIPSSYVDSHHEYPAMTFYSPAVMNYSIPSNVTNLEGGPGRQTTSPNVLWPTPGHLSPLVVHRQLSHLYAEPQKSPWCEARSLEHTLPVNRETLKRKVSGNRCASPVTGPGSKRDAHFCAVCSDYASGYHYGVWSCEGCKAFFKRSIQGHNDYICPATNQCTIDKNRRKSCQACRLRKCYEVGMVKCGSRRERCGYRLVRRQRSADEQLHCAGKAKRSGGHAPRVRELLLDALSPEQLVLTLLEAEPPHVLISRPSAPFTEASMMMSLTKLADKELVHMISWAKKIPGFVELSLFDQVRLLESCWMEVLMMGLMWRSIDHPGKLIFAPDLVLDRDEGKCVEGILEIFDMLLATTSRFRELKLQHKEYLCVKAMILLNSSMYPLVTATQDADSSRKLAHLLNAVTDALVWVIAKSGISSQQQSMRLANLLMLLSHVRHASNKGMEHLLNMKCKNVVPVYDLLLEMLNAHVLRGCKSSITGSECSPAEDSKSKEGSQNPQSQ
Chain of Thyrotropin-releasing hormone receptor (Homo sapiens) (P34981 whole entry, looked up): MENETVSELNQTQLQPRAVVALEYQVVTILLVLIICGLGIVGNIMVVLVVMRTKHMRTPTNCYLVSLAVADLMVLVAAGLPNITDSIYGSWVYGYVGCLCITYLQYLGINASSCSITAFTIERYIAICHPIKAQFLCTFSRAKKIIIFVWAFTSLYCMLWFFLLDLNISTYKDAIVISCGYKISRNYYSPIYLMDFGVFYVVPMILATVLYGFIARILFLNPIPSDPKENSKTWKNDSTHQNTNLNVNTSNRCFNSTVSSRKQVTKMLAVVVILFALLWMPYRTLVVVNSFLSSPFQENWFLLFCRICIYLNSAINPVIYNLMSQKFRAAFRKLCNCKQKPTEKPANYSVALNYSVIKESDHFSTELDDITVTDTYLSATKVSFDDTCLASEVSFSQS
Chain of Estrogen receptor (Homo sapiens) (P03372 whole entry, looked up): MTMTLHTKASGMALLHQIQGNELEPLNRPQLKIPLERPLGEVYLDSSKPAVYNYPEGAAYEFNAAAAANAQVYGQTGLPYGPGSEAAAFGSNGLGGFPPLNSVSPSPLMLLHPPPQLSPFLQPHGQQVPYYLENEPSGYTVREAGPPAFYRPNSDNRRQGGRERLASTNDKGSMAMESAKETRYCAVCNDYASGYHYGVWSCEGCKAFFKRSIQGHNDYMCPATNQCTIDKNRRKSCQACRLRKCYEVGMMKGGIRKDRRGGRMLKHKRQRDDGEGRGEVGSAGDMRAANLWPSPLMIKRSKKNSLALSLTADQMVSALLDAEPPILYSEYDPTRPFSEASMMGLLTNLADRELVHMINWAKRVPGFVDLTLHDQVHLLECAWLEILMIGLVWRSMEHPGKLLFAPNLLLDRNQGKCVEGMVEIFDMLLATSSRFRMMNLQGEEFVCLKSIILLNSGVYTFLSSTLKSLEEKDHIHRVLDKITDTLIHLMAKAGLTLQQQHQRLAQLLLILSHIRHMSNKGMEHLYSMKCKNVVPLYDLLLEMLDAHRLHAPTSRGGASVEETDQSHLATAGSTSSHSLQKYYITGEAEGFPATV
Chain of Thyrotropin receptor (Homo sapiens) (P16473 whole entry, looked up): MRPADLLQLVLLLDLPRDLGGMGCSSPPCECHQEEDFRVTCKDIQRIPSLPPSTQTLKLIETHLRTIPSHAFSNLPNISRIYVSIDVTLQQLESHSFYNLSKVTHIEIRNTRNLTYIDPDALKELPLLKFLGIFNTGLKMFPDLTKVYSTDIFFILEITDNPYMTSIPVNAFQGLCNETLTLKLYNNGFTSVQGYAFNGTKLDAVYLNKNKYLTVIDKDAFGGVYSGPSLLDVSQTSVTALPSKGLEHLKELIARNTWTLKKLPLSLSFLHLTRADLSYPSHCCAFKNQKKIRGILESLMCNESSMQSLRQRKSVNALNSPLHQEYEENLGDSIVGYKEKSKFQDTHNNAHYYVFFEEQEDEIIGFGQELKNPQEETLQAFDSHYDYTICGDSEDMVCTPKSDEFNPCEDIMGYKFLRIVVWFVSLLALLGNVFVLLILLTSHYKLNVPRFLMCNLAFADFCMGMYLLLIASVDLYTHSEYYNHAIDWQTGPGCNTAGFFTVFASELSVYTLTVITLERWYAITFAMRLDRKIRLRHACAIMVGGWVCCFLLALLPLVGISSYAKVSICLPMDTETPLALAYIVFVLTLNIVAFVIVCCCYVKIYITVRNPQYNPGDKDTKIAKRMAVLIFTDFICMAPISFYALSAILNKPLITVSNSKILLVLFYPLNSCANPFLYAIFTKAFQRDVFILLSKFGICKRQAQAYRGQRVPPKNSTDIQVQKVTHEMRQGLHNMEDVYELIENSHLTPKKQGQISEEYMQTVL
Chain of Progesterone receptor (Homo sapiens) (P06401 whole entry, looked up): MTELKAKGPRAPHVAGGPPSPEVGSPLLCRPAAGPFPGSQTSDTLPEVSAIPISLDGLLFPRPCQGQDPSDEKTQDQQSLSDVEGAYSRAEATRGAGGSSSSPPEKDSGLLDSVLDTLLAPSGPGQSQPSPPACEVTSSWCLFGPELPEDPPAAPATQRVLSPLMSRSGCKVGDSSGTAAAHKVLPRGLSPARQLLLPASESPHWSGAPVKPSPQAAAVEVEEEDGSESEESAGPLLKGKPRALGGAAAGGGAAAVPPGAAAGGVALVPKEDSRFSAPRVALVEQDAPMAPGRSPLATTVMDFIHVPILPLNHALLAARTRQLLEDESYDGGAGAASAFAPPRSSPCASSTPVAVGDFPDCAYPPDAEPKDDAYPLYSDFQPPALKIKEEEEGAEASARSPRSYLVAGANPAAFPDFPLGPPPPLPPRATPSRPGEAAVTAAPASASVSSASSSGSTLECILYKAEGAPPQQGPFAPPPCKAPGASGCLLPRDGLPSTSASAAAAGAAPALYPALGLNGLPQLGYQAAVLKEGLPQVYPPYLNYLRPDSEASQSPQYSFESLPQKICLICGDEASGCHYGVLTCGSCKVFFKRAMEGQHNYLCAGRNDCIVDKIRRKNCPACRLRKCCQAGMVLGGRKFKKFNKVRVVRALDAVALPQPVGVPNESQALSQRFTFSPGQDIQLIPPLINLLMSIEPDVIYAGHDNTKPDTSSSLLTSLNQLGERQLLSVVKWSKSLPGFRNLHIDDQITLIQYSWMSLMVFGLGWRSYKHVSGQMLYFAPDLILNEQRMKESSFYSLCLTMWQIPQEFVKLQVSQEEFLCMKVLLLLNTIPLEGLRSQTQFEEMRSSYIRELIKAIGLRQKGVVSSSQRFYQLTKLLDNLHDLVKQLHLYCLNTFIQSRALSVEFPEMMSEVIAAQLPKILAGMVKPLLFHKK
Chain of Androgen receptor (Homo sapiens) (P10275 whole entry, looked up): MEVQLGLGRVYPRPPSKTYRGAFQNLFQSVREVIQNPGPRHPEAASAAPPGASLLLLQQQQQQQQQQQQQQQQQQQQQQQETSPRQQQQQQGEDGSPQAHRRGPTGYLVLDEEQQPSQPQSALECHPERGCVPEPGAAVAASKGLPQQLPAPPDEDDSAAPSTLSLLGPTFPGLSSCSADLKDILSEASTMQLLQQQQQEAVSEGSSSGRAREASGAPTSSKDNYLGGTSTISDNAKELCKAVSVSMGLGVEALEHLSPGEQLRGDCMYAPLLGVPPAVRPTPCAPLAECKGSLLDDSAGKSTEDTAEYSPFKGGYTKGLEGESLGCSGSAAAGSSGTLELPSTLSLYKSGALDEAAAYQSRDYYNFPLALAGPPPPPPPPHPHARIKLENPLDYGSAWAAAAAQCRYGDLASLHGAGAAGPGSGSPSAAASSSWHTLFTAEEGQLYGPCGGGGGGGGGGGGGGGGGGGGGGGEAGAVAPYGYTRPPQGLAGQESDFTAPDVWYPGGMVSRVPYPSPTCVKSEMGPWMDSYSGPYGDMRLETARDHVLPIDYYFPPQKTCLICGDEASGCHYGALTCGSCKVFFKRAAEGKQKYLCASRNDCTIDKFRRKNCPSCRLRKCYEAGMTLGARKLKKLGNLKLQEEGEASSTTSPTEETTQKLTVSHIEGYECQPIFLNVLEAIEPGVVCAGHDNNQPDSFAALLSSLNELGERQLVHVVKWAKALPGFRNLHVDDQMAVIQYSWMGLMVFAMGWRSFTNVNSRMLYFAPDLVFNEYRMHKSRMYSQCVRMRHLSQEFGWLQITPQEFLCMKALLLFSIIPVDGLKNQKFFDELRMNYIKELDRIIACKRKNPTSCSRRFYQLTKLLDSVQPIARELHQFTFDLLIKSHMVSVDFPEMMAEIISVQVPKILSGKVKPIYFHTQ

On to `CCCCc1oc2ccccc2c1C(=O)c1cc(I)c(OCCN(CC)CC)c(I)c1`, for which the Potency entry in assay [1], in [6], in assay [8], in assay [9], in assay [10] and in [12] was “inactive” in each case. Also, the Potency result in assay [14] and in assay [15] was “inactive” in each case. Besides, the Potency was 21.9 µM (active) and 26.6 µM (active) in assay [2]; 43.6 µM (active) and 33.5 µM (active) in [3]; 19.5 µM (active) and 29.8 µM (active) in [4]; 19.5 µM (active) and 26.6 µM (active) in [5]; 24.5 µM (active) and 11.9 µM (active) in assay [11]; 43.6 µM (active) and 26.6 µM (active) in assay [16]. The compound was called inactive in assay [7] and in assay [13].
Regarding `S=C(NC1CCCCC1)NC1CCCCC1`, the Potency entry in assay [1], in assay [3], in assay [4], in assay [5], in assay [8] and in assay [9] was “inactive” in each case. The Potency entry in assay [10], in assay [12], in [19] and in [16] was “inactive” each time. Further, the Potency was 6.11 µM (active) in assay [2]; 3.44 µM (active) in assay [17]; 6 µM (active) and 3.86 µM (active) in assay [11]; 7.7 µM (active) in assay [18]. Moreover, the outcome in assay [7] and in assay [13] was inactive.
On to `c1cc(-c2ccncc2)ccn1`, for which the Potency result in assay [1], in assay [2], in assay [3], in assay [4], in assay [5] and in assay [6] was “inactive” each time. For the same compound, the Potency result in assay [8], in assay [9], in assay [10], in assay [17], in [11] and in assay [18] was “inactive” each time. Moreover, the Potency result in [12], in assay [19], in assay [14], in assay [15] and in assay [16] was “inactive” in each case. The call in [7] and in assay [13] was inactive.
As for `OC(CCl)CCl`, the Potency result in [1], in assay [2], in assay [3], in [4], in [5] and in [6] was “inactive” in each case. Also, the Potency result in assay [8], in assay [9], in assay [10], in assay [17], in assay [11] and in assay [12] was “inactive” throughout. The Potency entry in assay [19] and in assay [16] was “inactive” each time. Further, the compound was called inactive in [7] and in assay [13].
Regarding `C/C=C/C(=O)O`, the Potency entry in assay [1], in assay [2], in [3], in assay [4], in [5] and in [8] was “inactive” each time. For the same compound, the Potency entry in assay [9], in assay [10], in [17], in assay [11], in [18] and in assay [12] was “inactive” throughout. In addition, the Potency entry in assay [19], in assay [14], in assay [15] and in assay [16] was “inactive” in each case. Also, the compound was called inactive in assay [7] and in assay [13].
Take `C[C@]12CCC(=O)C=C1CC[C@@H]1[C@@H]2C(=O)C[C@@]2(C)[C@H]1CC[C@]2(O)C(=O)CO`: the Potency result in [1], in assay [2], in assay [3], in assay [4], in assay [5] and in assay [6] was “inactive” throughout. Besides, the Potency result in assay [9], in assay [11], in [18], in assay [12], in [19] and in assay [16] was “inactive” each time. Also, the Potency in assay [17] is 11.9 µM (active). Besides, in assay [13], the compound was called inactive.
For `c1ccc2cc(Nc3ccc(Nc4ccc5ccccc5c4)cc3)ccc2c1`, the Potency result in [1], in assay [2], in assay [3], in assay [4], in [5] and in [9] was “inactive” in each case. The Potency entry in assay [10], in [17], in assay [11], in assay [18], in assay [12] and in assay [19] was “inactive” throughout. Also, the Potency entry in assay [14], in [15] and in assay [16] was “inactive” in each case. In addition, the result in [20] and in assay [13] was inactive.
In the case of `O=C=Nc1ccc(Cc2ccc(N=C=O)cc2)cc1`, the Potency result in assay [1], in [2], in assay [3], in [4], in assay [5] and in [8] was “inactive” each time. The Potency entry in [9], in assay [10], in assay [11], in [18], in assay [12] and in [19] was “inactive” in each case. The Potency result in assay [16] was “inactive”. The compound was classed as inactive in assay [7] and in assay [13].
